# Assay outcomes: PubChem BioAssay, National Center for Advancing Translational Sciences (NCATS)
# ELG1 repair inh – inhibitors of ELG1-dependent DNA repair in HEK293T cells. actives 2.3% (n = 330,000). Potency, µM (titrated, usually from 46.1 µM), without a hit: at the highest dose activity change, negative = inhibition, actives largely listed as inhibitors. AID 504467. HEK293T ELG1-luciferase reporter, luminescence, 16 h; DNA damage induced by 5-fluorouridine; note: % is set by controls: 0 for no effect and ±100 for the full control effect; nearly all actives have a fitted effect of over 55% in size
#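 Reporter activity after DNA damage by 5-fluorouridine is monitored. Compound-treated cells incubate 16 hr at 37 °C, then ONE-Glo is added for 30 min before luminescence reading.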
# KB-V1 cytotox – KB-V1 MDR subline cytotoxicity; KB-V1 MDR cells viability, CellTiter-Glo, 72 h; Potency, µM (top dose mostly 46.1 µM), most hits filed as cytotoxic; actives 3.4% (n = 400,000); note: % is set by controls: 0 for no effect and ±100 for the full control effect; nearly all actives have a fitted effect of over 60% in size
#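 Cytotoxicity via CellTiter-Glo luminescence after 72 h compound exposure at 37 degrees C. Cells: drug-selected KB-V1 line, DMEM phenol-red free plus 10% FBS. Compounds tested at multiple concentrations; normalized data fitted to concentration-effect curves.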
# SW480 rereplic – induces DNA re-replication in SW480 colon adenocarcinoma cells; Potency, µM (titrated, usually from 46.1 µM), for inactives: at the top dose re-replication activation, actives largely listed as activators; actives 1.8% (n = 340,000); SW480 DNA re-replication, Hoechst DNA content imaging, 48 h; note: % of control where 0% means no effect; nearly all actives have a fitted effect of over 55% in size
#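 Quantitative HTS format with DMSO vehicle controls; 48 hr drug incubation at 37 C, then 40 min Hoechst staining and scanning imager measurement at 405 nm excitation.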
# MCF10A rereplic – induces DNA re-replication in MCF 10a normal breast cells | MCF 10A DNA re-replication, Hoechst nuclear intensity, 48 h | Potency, µM (titrated, usually from 46.1 µM), for inactives: at the highest dose activity, positive = re-replication, actives largely listed as activators | actives 2.9% (n = 350,000) | AID 624296; note: % of control where 0% means no effect; nearly all actives have a fitted effect of over 50% in size
# KB-3-1 cytotox – kills parental KB-3-1 adenocarcinoma cells. Potency, µM (highest dose often 46.1 µM), hits mostly cytotoxic. KB-3-1 viability, CellTiter-Glo ATP luminescence, 72 h. actives 1.4% (n = 400,000); note: % is set by controls: 0 for no effect and ±100 for the full control effect; nearly all actives have a fitted effect of over 60% in size
#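 Parental KB-3-1 adenocarcinoma cells in phenol-red-free DMEM with 10% FBS were pin-treated with compounds at several concentrations, incubated 72 h at 37 °C, and viability read by CellTiter-Glo luminescence; concentration-effect curves were fitted after normalization.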
# The depositor's hits bear a star; i = inactive; u = inconclusive; x = no result given. Sampled rows, rich in hits. Any-hit rate of the full collection: about 8.1%. Calls come from the whole dose curve; as a rule, active = well fitted curve in the direction sought with a large enough effect; inconclusive = small, poorly fitted or top-dose-only effect, or another doubt; inactive = no such curve, though single readings can be large; an effect the other way counts as inactive or inconclusive. Potency is the fitted concentration of half-maximal effect.
SMILES,ELG1 repair inh,KB-V1 cytotox,SW480 rereplic,MCF10A rereplic,KB-3-1 cytotox
Cc1c(C(=O)N(Cc2cccs2)C2CCS(=O)(=O)C2)oc2ccccc12 (stereo unspecified),u,6.5µM*,3%,11%,i
CC(=O)c1ccc2c(c1)C1C=CCC1C(C(=O)O)N2 (stereo unspecified),10%,i,-12%,-7%,i
CCCOc1ccc(C(=O)Nc2ccc(CN3CCOCC3)cc2)cc1,-19%,i,-2%,u,i
CCOC(=O)C1CCN(C(=O)c2sc3ncnc(N4CCC(C)CC4)c3c2C)CC1,23µM*,i,3%,u,i
O=S(=O)(Nc1ccc(O)c(Sc2nc3ccccc3s2)c1)c1cccc2ccccc12,u,u,-6%,u,u
O=C1/C(=C\c2cccnc2)SC(=S)N1C1CCS(=O)(=O)C1 (stereo unspecified),u,i,u,15µM*,u
CCCCCCSc1ccc([C@H]2N[C@@](Cc3ccccc3)(C(=O)OC)[C@H]3C(=O)N(CC)C(=O)[C@@H]23)cc1,-3%,u,-5%,-14%,u
O=C(Nc1cccc(F)c1)N1CCCC(CNS(=O)(=O)Cc2ccccc2)C1 (stereo unspecified),-12%,u,-1%,3%,i
COCCCn1c(=N)c(C(=O)NCc2ccco2)cc2c(=O)n3ccccc3nc21,x,i,x,x,i
COc1ccc(N2CCN(C(=O)CCCn3c(=O)[nH]c4cc(Cl)ccc4c3=O)CC2)cc1,u,u,-13%,4%,i
O=C(NCCC1=CCCCC1)C1CCCN(S(=O)(=O)c2ccccc2)C1 (stereo unspecified),u,9.2µM*,21%,u,i
Cc1csc2sc(-c3ccnc(SCC(=O)NCc4ccccc4)n3)c(C)c12,-6%,5.8µM*,18µM*,u,u
COc1cc(/C=C(\C#N)c2nc3ccccc3[nH]2)ccc1OC(=O)c1ccco1,u,u,9%,u,i
CSCC(=O)N1CCC(n2nccc2NC(=O)c2ccc3c(c2)OCO3)CC1,u,i,0%,-8%,i
Oc1ccc(COCc2ccccc2)c2cccnc12,u,u,3.3µM*,u,u
COc1ccccc1N1C(=NC(=O)C2CCCCC2)SC2CS(=O)(=O)CC21 (stereo unspecified),0%,i,-5%,-2%,i
O=C(NNC1CCN(Cc2ccccc2)CC1)c1ccccc1,x,i,-2%,1%,u
Cc1cc(=O)oc2cc(OCCCC[n+]3ccccc3)ccc12,4%,i,0%,10%,i
CC(C)CN(C(=O)COC(=O)c1cccs1)c1c(N)n(Cc2ccccc2)c(=O)[nH]c1=O,x,i,x,x,i
Cc1cc(C(=O)N2CCCC(N3CCN(c4ccccc4C)CC3)C2)n(C)n1 (stereo unspecified),-5%,i,-6%,4%,i
C=C1C(=O)O[C@@H]2[C@H]1[C@@H](OC(=O)/C(C)=C/C)C/C(C)=C\C(=O)/C=C(\C)[C@@H]2O,u,u,u,19%,2.9µM*
CCOc1cc(N2CCOCC2)c(OCC)cc1NC(=O)CCS(=O)(=O)c1ccc(Cl)cc1,u,i,-3%,16%,i
Cc1sc2ncnc(N3CCN(CCOc4ccc(Cl)cc4)CC3)c2c1C,u,u,u,18µM*,u
COc1ccc(N2CCN(CC(O)COc3c(OC)cccc3OC)CC2)cc1 (stereo unspecified),15%,i,-4%,-5%,i
CCOC(=O)C(Sc1nnc2c3ccccc3n(CC)c2n1)C(=O)OCC,0%,13µM*,5%,6%,u
SMILES,ELG1 repair inh,KB-V1 cytotox,SW480 rereplic,MCF10A rereplic,KB-3-1 cytotox
CN(C)c1ccc(/C=C/c2ccnc3c2ccc2c(/C=C/c4ccc(N(C)C)cc4)ccnc23)cc1,x,i,x,x,u
Cc1nc(C)n(CC(=O)N2CCCC(C(=O)c3cccc4ccccc34)C2)n1 (stereo unspecified),3%,i,-128%,2%,i
COc1ccc(/C(N)=N/OC(=O)N2CCOCC2)cc1,-2%,i,u,21µM*,i
COc1cc(/C=C2/NC(=O)N(Cc3ccccc3F)C2=O)cc(OC)c1OC,-25%,0.18µM*,-11%,4%,i
COc1ccc(Cl)cc1NC(=O)CC(C)c1ccccc1 (stereo unspecified),-4%,u,-1%,-2%,i
CCOC(=O)c1c(C)[nH]c(C)c1C(=O)CSc1nc2ccccc2c(=O)n1-c1ccc(Cl)cc1,u,10µM*,u,u,u
Cc1cc(/C=C/c2nc3ccccc3s2)ccc1N(C)C,x,i,x,x,i
CC(O)(c1ccc(F)c(F)c1)c1nc(-c2ccncc2)cs1 (stereo unspecified),x,i,x,x,i
Cc1nc(N)ncc1-c1ccc2c(c1)OCO2,u,12µM*,-9%,-10%,u
Cc1nn(CCCC(=O)Nc2cc(Oc3ccc(F)cc3)cc([N+](=O)[O-])c2)c(C)c1[N+](=O)[O-],u,5.8µM*,1%,0%,i
CCOc1ccccc1C(=O)N1CCN(c2cccc(Cl)c2)CC1,1%,i,0.41µM*,u,i
Cc1ccc(S(=O)(=O)Cc2ccc(C(=O)N3CCN(c4cccc(Cl)c4)CC3)o2)cc1,x,5.8µM*,x,x,u
Cc1ccsc1C(=O)OCC(=O)NCCNC(=O)COC(=O)c1sccc1C,23%,i,-3%,2%,i
O=C1c2ccccc2C(=O)N1CN(C(=O)COc1ccccc1)c1ccc(F)cc1,12%,i,-113%,-68%,i
Cc1nc(-c2ccccn2)sc1C(=O)Nc1ccc(F)cc1,-1%,18µM*,9%,u,u
Cc1cc([N+](=O)[O-])ccc1NC(=O)Nc1ccc(F)cc1F,0%,15µM*,10%,u,u
O=C1CCNc2cc3ccccc3cc21,u,u,u,-2%,23µM*
CCc1ccccc1NC(=O)CCC(=O)Nc1nnc(C(C)C)s1,u,i,-3%,2%,i
COC(=O)Nc1sc2c(c1C(=O)NCc1ccco1)CCCC2,12%,i,-4%,0%,i
Cc1cc(C(=O)N2CCN(c3ncccn3)CC2)sc1-c1ccccc1,x,21µM*,7%,7%,i
COCCNC(=S)NN=C1CCCCCC1,-3%,i,u,8.2µM*,i
COc1ccccc1OCC(=O)NNC(=O)Nc1ccc(Cl)cc1,15%,10µM*,18µM*,23µM*,18µM*
Cc1cc(C)nc(Sc2nc(C)nc3c2oc2ccccc23)n1,u,u,u,u,21µM*
